HP1b binding inh = inhibitors of HP1-beta chromodomain binding to methylated histone tails; P83916; Potency, µM (highest dose often 114 µM), without a hit: at the top dose activity change, negative = inhibition, most hits filed as inhibitors; AID 540317; 390,000 tested, 0.56% active; AlphaScreen HP1-beta / biotin-H3K9me3 peptide binding; also: potency is read from the fitted curve at half-maximal effect; nearly all actives have a fitted effect of over 70% in size
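AlphaScreen: HP1-beta (50 nM) preformed 30 min with biotin-H3(1-18)K9me3 peptide (50 nM) in PBS pH 7.4, 0.01% Tween-20. Compound added for 30 min at RT, then streptavidin donor/nickel chelate acceptor beads (10 ug/mL) for 30 min.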
Six1-Eya2 blk = Six1/Eya2 interaction inhibition. 360,000 tested, 0.56% active. activity change, % (test concentration not listed). AlphaScreen GST-Six1/His-Eya2 binding, biochemical; active compounds read low; in the data active = activity change below about -65%; inconclusive = mostly about -30% to -63%; also: % is scaled to controls: 0 for no effect and ±100 for the full control effect
Target sequence (O00167 whole entry, looked up): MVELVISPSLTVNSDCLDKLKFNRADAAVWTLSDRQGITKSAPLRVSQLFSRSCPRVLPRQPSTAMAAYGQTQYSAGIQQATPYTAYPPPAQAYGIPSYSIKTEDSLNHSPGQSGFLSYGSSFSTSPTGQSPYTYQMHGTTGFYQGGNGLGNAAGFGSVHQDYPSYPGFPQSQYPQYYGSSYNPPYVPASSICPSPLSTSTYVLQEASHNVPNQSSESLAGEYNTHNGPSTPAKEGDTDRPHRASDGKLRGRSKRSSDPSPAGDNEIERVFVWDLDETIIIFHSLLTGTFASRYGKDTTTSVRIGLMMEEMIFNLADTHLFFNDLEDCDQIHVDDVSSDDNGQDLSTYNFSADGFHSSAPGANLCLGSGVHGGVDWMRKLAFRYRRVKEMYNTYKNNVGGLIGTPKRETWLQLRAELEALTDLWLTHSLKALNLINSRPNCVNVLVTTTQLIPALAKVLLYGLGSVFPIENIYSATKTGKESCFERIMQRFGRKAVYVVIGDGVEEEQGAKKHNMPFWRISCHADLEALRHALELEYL
Target sequence (Q15475 whole entry, looked up): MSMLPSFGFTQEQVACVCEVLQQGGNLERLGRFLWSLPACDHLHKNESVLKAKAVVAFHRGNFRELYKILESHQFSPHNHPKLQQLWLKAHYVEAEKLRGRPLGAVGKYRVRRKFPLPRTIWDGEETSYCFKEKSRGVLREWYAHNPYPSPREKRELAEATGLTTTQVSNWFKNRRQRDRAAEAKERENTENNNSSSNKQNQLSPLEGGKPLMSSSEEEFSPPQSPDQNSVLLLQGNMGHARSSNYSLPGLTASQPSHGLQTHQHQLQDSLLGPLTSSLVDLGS
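AlphaScreen with GST-Six1 and His-Eya2 (5X mix: 250 nM and 500 nM), glutathione donor and nickel acceptor beads; buffer 50 mM Tris pH 8.0, 300 mM NaCl, 1 mM TCEP; 1 h at 37 C in the dark.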
BAZ2B inh = blocks human BAZ2B; Q9UIF8; AlphaScreen BAZ2B-H3K14Ac peptide displacement; Potency, µM (top dose mostly 114 µM), without a hit: at the highest dose activity change, negative = inhibition, most hits filed as inhibitors; 360,000 tested, 4.4% active; AID 504333; also: potency is read from the fitted curve at half-maximal effect; % is scaled to controls: 0 for no effect and ±100 for the full control effect; nearly all actives have a fitted effect of over 60% in size
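BAZ2B 50 nM plus b-H3(5-23)K14Ac 50 nM, PBS pH 7.4/0.01% Tween-20, 30 min RT; compound added (max 110 uM), 30 min RT; streptavidin donor/Ni-chelate acceptor beads 10 ug/mL final, 20 min dark; AlphaScreen read.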
TDP1 inh = inhibitors of human tyrosyl-DNA phosphodiesterase TDP1; Q9NUW8; recombinant TDP1, AlphaScreen DNA substrate cleavage; Potency, µM (series often up to 130 µM), for inactives: at the highest dose activity change, negative = inhibition, most hits filed as inhibitors; 350,000 tested, 0.28% active; AID 485290; also: potency is read from the fitted curve at half-maximal effect; % is scaled to controls: 0 for no effect and ±100 for the full control effect; nearly all actives have a fitted effect of over 40% in size
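Steps: enzyme plus compound, 15 min RT; add biotin/phosphotyrosine-FITC oligonucleotide (15 nM final), react 5 min; add donor/acceptor beads (10 ug/ml final), 10 min; read AlphaScreen. Tdp1 at 1 nM final.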
JMJD2A Tudor = JMJD2A Tudor domain (human) inhibition. Potency, µM (top dose mostly 114 µM), for inactives: at the top dose activity change, negative = inhibition, actives largely listed as inhibitors. AlphaScreen JMJD2A-Tudor / H3K4me3 peptide binding. AID 504339. O75164. 390,000 tested, 4.4% active; also: potency is read from the fitted curve at half-maximal effect; % is scaled to controls: 0 for no effect and ±100 for the full control effect; nearly all actives have a fitted effect of over 50% in size
CtBP-E1A inh = CtBP/E1A binding inhibition. AlphaScreen GST-E1A/His-CtBP binding, 1536-well; active compounds read low. activity change, % (concentration not given with the values). 340,000 tested, 0.49% active; in the data active = activity change below about -65%; inconclusive = mostly about -30% to -63%; also: % is scaled to controls: 0 for no effect and ±100 for the full control effect
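Protein mix (5X: 125 nM each GST-E1A, His-CtBP) was incubated with pinned compound 2 h at 37 deg C in dark, in 50 mM Tris pH 8.0 buffer with 300 mM NaCl. Glutathione donor and nickel acceptor beads followed; AlphaScreen signal read after 1 h.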
* hit, by the source's call; [ ] = remark or other dose. Shown are actives, neighbours in structure and some others; about 5.3% of the full set was active somewhere. Unless noted, calls follow the shape of the dose curve; as a rule, active = well fitted inhibition curve with a large enough effect; inconclusive = small, poorly fitted or top-dose-only effect; inactive = no such curve, though single readings can be large or run the other way.

CC1=C(SCCC#N)S/C(=C2\SC(C)=C(SCCC#N)S2)S1 was read as HP1b binding inh inconclusive, Six1-Eya2 blk -78*, BAZ2B inh -32%, TDP1 inh 13%, JMJD2A Tudor 56µM* and CtBP-E1A inh -5.
Screening COC(=O)c1ccccc1-c1ccc(/C=N/Nc2nc(N3CCCC3)nc(N3CCCC3)n2)o1 returned HP1b binding inh 19%, Six1-Eya2 blk 1, BAZ2B inh -14%, TDP1 inh -4%, JMJD2A Tudor -15% and CtBP-E1A inh 7.
CC(=O)Nc1ccc(S(=O)(=O)NC2(C(F)(F)F)C(=O)Nc3c2c(=O)[nH]c(=O)n3-c2ccc(C)c(C)c2)cc1 (stereo unspecified) was read as HP1b binding inh 1%, BAZ2B inh -13%, TDP1 inh 6% and JMJD2A Tudor -16%.
`CCNC(=O)/C(C#N)=C/c1c(N2CCN(c3ccc(OC)cc3)CC2)nc2c(C)cccn2c1=O` gave HP1b binding inh inconclusive, Six1-Eya2 blk inconclusive, BAZ2B inh 35µM*, JMJD2A Tudor 20µM* and CtBP-E1A inh inconclusive.
O=C(CSc1nnc2c(n1)[nH]c1ccccc12)Nc1ccc(S(=O)(=O)Nc2ncccn2)cc1 was read as HP1b binding inh 69%, Six1-Eya2 blk -76*, TDP1 inh 5% and JMJD2A Tudor -10%.
For OCC1OC(c2ccccc2)C=CC1Oc1cc(Cl)cc(Cl)c1 (stereo unspecified) the results were TDP1 inh 8%[21 µM].
CN(C)CCNC(=O)CN1C(=O)COc2ccc(S(=O)(=O)N3CCCC3)cc21 was read as HP1b binding inh 33%, BAZ2B inh -1%, TDP1 inh 3% and JMJD2A Tudor 9%.
COc1ccc(NCc2nc3ccccc3n2CCOc2ccc(C)cc2)cc1 was read as HP1b binding inh 40µM*, Six1-Eya2 blk inconclusive, BAZ2B inh 10µM*, TDP1 inh 18%, JMJD2A Tudor 11µM* and CtBP-E1A inh -16.
For CC(=O)Nc1ccc(N2C(=O)c3cccc4c(O)ccc(c34)C2=O)cc1 the results were HP1b binding inh 16%, Six1-Eya2 blk -26, BAZ2B inh 50µM* and JMJD2A Tudor inconclusive.
`COc1cc(O)c(C(CC(=O)N2CCN(c3ccccc3)CC2)c2ccc(N(C)C)cc2)c(OC)c1` (stereo unspecified) gave HP1b binding inh inconclusive, Six1-Eya2 blk inconclusive, BAZ2B inh 25µM*, TDP1 inh 26%, JMJD2A Tudor 28µM* and CtBP-E1A inh inconclusive.
For COc1ccc2c(c1)c1c(c(=O)n(Cc3ccccc3)c(=O)n1Cc1ccccc1Cl)n2C the results were HP1b binding inh 48%, BAZ2B inh -5%, TDP1 inh 6% and JMJD2A Tudor 18%.
For Cc1ccc(NCc2cccnc2)cc1 the results were HP1b binding inh -6%, Six1-Eya2 blk 4, BAZ2B inh inconclusive, TDP1 inh 6%, JMJD2A Tudor 40µM* and CtBP-E1A inh -3.
For CCOC(=O)N/N=C1/C[C@@H](O)[C@@H](O)[C@@H]2[C@@H]3C(=O)N(C[C@@H]4CCCO4)C(=O)[C@H]3CC[C@H]12 the results were TDP1 inh 6%[21 µM].
CCCC(=O)Nc1nnc(SCc2cc(=O)n3ccccc3n2)s1 was read as HP1b binding inh 29%[57 µM], BAZ2B inh -17%, TDP1 inh 5% and JMJD2A Tudor 2%.
COc1ccc(-c2nnc(SCc3cccc(C)c3)n2N)cc1 was read as HP1b binding inh 18%, Six1-Eya2 blk 1, BAZ2B inh 2%, TDP1 inh 0%, JMJD2A Tudor 17% and CtBP-E1A inh 10.
`COc1ccc(CC(=O)Nc2cc(NC(=O)Cc3ccc(OC)c(OC)c3)cc(C(=O)O)c2)cc1OC` gave HP1b binding inh 17%, Six1-Eya2 blk -6, BAZ2B inh inconclusive, TDP1 inh 3%, JMJD2A Tudor -18% and CtBP-E1A inh -6.
For COc1ccc(OC)c(CNC(=O)Cn2ncc3c([nH]c4ccc(C)cc43)c2=O)c1 the results were HP1b binding inh 2%, BAZ2B inh 8%[57.1 µM], TDP1 inh 1% and JMJD2A Tudor -12%.
CCOCCCNCc1ccc(Cl)cc1 was read as HP1b binding inh inconclusive, Six1-Eya2 blk 2, BAZ2B inh 71µM*, JMJD2A Tudor 1.1µM* and CtBP-E1A inh 2.
`CC1CCCC(C)N1CC(C)(C)NS(=O)(=O)c1ccc(Cl)cc1` (stereo unspecified) gave HP1b binding inh 21%, Six1-Eya2 blk 0, BAZ2B inh 50µM*, TDP1 inh -3%, JMJD2A Tudor 24% and CtBP-E1A inh 4.
`CCOC(=O)c1sc(SCC(=O)Nc2ccc(N(C)C)cc2)nc1N` gave HP1b binding inh inconclusive, Six1-Eya2 blk -20, BAZ2B inh 45µM*, TDP1 inh 9%, JMJD2A Tudor inconclusive and CtBP-E1A inh -21.
Cc1ccc(CNC(=O)C2CCCN(c3nnc(-n4c(C)ccc4C)s3)C2)cc1 (stereo unspecified) was read as HP1b binding inh -2%, BAZ2B inh -14%, TDP1 inh 5% and JMJD2A Tudor -27%.
O=C(CNc1cccc2ccccc12)N/N=C/c1ccc(OC(=O)/C=C/c2ccco2)cc1 was read as HP1b binding inh -18%, Six1-Eya2 blk inconclusive, BAZ2B inh -9%, TDP1 inh 5%, JMJD2A Tudor inconclusive and CtBP-E1A inh -79*.
For CCC1CCCCN1C(=O)CCS(=O)(=O)c1cc2c(cc1C)NC(=O)CO2 (stereo unspecified) the results were HP1b binding inh inconclusive, BAZ2B inh inconclusive, TDP1 inh 8% and JMJD2A Tudor inconclusive.
For Cc1ccc(N(Cc2cc3ccccc3[nH]c2=O)C(=O)c2cccc(Cl)c2)cc1 the results were HP1b binding inh -8%, BAZ2B inh -8%, TDP1 inh 7% and JMJD2A Tudor -27%.
CCC(c1nnnn1Cc1ccc(OC)cc1)N1CCN(c2ccc(OC)cc2)CC1 (stereo unspecified) was read as HP1b binding inh inconclusive, Six1-Eya2 blk -16, BAZ2B inh 35µM*, TDP1 inh 9%, JMJD2A Tudor inconclusive and CtBP-E1A inh 4.
Screening C#CCN1C(=O)S/C(=C\c2ccc(-c3ccc(C(=O)O)cc3C)o2)C1=O returned HP1b binding inh -27%, Six1-Eya2 blk -15, BAZ2B inh 50µM*, JMJD2A Tudor 89µM* and CtBP-E1A inh 0.
For O=C(CCc1c[nH]c2ccccc12)NCc1ccco1 the results were HP1b binding inh 36%, Six1-Eya2 blk -7, BAZ2B inh inconclusive, TDP1 inh -4%, JMJD2A Tudor -6% and CtBP-E1A inh 0.
Cc1cc(C)c(OCC(=O)N(Cc2cccc(F)c2)Cc2ccco2)c(C)c1 was read as HP1b binding inh 73%, BAZ2B inh 46%, TDP1 inh 2% and JMJD2A Tudor 0%.

Bioassay records: PubChem, National Center for Advancing Translational Sciences (NCATS)
